From PubChem
GLP1R ag – qHTS of GLP-1 Receptor Agonists | Glucagon-like peptide 1 receptor (Homo sapiens), P43220 | HEK293 GLP-1R CRE-luciferase, luminescence, 4-6 h; cells express a hypersensitive GLP-1R form | Potency, µM (highest dose often 45.6 µM), without a hit: at the highest dose activation, hits mostly activators | 380,000 tested, 0.007% active | AID 624172, 2012; note: potency is the fitted concentration of half-maximal effect; % of control where 0% means no effect
GLP-1R inv ag – qHTS of GLP-1 Receptor Inverse Agonists (Inhibition Mode); Glucagon-like peptide 1 receptor (Homo sapiens), P43220; HEK293 GLP-1R CRE-luciferase, luminescence, 24 h; GLP-1R form is constitutively active; Potency, µM (titrated, usually from 38.3 µM), inactives show top-dose activity change, negative = inhibition, most hits filed as inhibitors; 410,000 tested, 1.6% active; AID 624417, 2012; note: potency is the fitted concentration of half-maximal effect; % is set by controls: 0 for no effect and ±100 for the full control effect; nearly all actives have a fitted effect of over 55% in size
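HEK293 cells stably co-expressing a cAMP-responsive luciferase reporter and constitutively active GLP-1R were seeded, incubated 12 h, then exposed to compounds for 24 h at 37 C. Luminescence was read 12 min after detection reagent; inverse agonists lower signal.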
TRPML1 ag – qHTS for Agonists of the Human Mucolipin Transient Receptor Potential 1 (TRPML1). TRPML1-expressing cells, Ca2+ dye fluorescence, FDSS. activation, % (test concentration not listed). 410,000 tested, 0.12% active. AID 624414, 2012; in the data active = activation above about 50%; inconclusive = mostly about 30% to 49%; note: 0% is about no effect
Target sequence (Q9GZU1 whole entry, looked up): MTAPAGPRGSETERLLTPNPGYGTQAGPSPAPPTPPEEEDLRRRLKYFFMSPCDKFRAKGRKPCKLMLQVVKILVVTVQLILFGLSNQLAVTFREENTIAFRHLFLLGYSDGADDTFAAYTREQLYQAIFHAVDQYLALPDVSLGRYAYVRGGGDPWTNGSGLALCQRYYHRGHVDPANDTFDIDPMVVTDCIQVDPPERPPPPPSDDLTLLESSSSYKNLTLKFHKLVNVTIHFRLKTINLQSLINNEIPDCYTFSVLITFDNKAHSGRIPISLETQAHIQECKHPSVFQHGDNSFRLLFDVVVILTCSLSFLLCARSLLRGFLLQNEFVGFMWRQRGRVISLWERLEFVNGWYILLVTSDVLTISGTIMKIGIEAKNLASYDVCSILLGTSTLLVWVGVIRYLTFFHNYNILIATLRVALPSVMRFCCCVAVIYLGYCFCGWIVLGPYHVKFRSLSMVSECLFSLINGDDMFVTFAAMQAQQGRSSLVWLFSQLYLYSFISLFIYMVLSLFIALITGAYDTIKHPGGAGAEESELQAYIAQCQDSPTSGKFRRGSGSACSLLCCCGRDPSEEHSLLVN
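Agonist activity was taken from a 110 s kinetic Ca2+ dye read on the FDSS after pinning compounds onto TRPML1-DL cells. The cells were seeded at 1,500/well with Tet inducer, incubated about 16 h, then dye-loaded at room temperature.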
TRPML1 blocker – qHTS for Inhibitors of the Human Mucolipin Transient Receptor Potential 1 (TRPML1) | Mucolipin-1 (Homo sapiens), Q9GZU1 | TRPML1-inducible cells, Ca2+ dye fluorescence, FDSS; stronger effect = lower value; inhibition of EC80 agonist-evoked calcium signal | activity change, negative = inhibition, % (no concentration beside the values) | 390,000 tested, 0.02% active | AID 624415, 2012; in the data active = activity change below about -50%; inconclusive = between about -30% and that limit;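 note: stimulus is agonist 54-4 at its EC80 concentration; % is set by controls: 0 for no effect and ±100 for the full control effect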
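TRPML1-DL cells, Tet-induced overnight (~16 h, 37 °C) at 1,500 cells/well, were loaded with Ca8 no-wash dye plus quencher for 45-90 min at room temperature. Compounds were pinned during FDSS kinetic reading; agonist 54-4 at EC80 (4 uM final) then added.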
GLP1R cytotox – qHTS of GLP-1 Receptor Inverse Agonists: Cytotox Screen; Potency, µM (doses to about 38.3 µM), for the others: top-dose activity change, negative = inhibition, usual class: inhibitors; HEK293 cAMP-luciferase reporter cells, luminescence, 24 h; 410,000 tested, 0.13% active; AID 624418, 2012;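 note: loss of luciferase light is scored as toxicity; potency is the fitted concentration of half-maximal effect; % is set by controls: 0 for no effect and ±100 for the full control effect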
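1536-well qHTS counterscreen of the MLSMR; 200 cells/uL, 12 h pre-incubation, 23 nL cpd, 24 h at 37 deg C 5% CO2, luciferase detection reagent, 12 min RT, luminescence. Inhibition = undesired.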
* marks the source's active call; other numbers are inactive results; ? = inconclusive; nt = not tested or not shown. Only some compounds are listed: those with a hit (about 1.8% of all), similar ones and a draw of the others. Unless noted, calls come from the whole dose curve; as a rule, active = well fitted curve in the direction sought with a large enough effect; inconclusive = small, poorly fitted or top-dose-only effect, or another doubt; inactive = no such curve, though single readings can be large; an effect the other way counts as inactive or inconclusive.

SMILES	GLP1R ag	GLP-1R inv ag	TRPML1 ag	TRPML1 blocker	GLP1R cytotox
CN1CCN(C(=O)CCCN2C(=O)/C(=C/c3ccccc3)SC2=S)CC1	-2%	?	0	-6	?
O=C1CCCc2cc(S(=O)(=O)NCC3CCC(C(=O)Nc4ccc(Cl)cc4)CC3)ccc2N1 (configuration not stated)	nt	-22%	-1	3	-4%
O=C(COc1ccc(C(=O)c2ccccc2)cc1)NC1CCCCCC1	1%	8.9µM*	2	7	-13%
COc1ccc(S(=O)(=O)n2nc(-c3ccc(Cl)cc3)cc2N)cc1	4%	10µM*	2	35	-19%
COc1ccc(Cl)cc1NC(=O)CN1CCc2ccccc21	15%	10µM*	1	2	0%
CCC[n+]1c(/C=C/c2c(OC)cc(OC)cc2OC)ccc2ccccc21	nt	nt	8	nt	nt
CCCCN(CC)CCCNC(=O)c1cc2c(=O)n(CC)c3ccccc3c2s1	7%	2.8µM*	0	-4	38%
O=C(CCC(=O)N1CC2CCCN2c2ccccc21)NCc1ccc(F)cc1 (configuration not stated)	nt	-21%	2	-10	0%
Cc1ccc(C(C)NC(=O)c2c(-c3ccccc3)noc2C)cc1C (configuration not stated)	1%	7.9µM*	2	9	1%
Cc1ccc(-c2nc(CS(=O)(=O)CC(=O)N3CCCCCC3)c(C)o2)cc1	3%	10µM*	1	12	-11%
COc1cc2c(NC3CCN(C)CC3)nc(N3CCCN(C)CC3)nc2cc1OCCN(C)C	nt	nt	0	nt	nt
NC1(C(=O)O)CSSC1	0%	?	0	2	11µM*
O=C(CCNS(=O)(=O)c1ccc(Br)cc1)NCCc1ccc(Cl)cc1	5%	10µM*	0	7	4%
O=C(Nc1cccc(Cl)c1)c1ccc(NCCCN2CCOCC2)c([N+](=O)[O-])c1	-10%	5µM*	0	12	-10%
C=CCOc1ccc(CN(C)CC(O)COc2cccc3ccccc23)cc1 (configuration not stated)	13%	?	0	-7	?
Cn1c(O)c(N=NC(N)=S)c2ccccc21	18%	nt	nt	nt	nt
CCCN(CCC)CCCNC(=O)c1cc2c(-c3ccc(Cl)cc3)nn(C)c2s1	nt	-9%	0	13	2%
COc1cccc(N2CCN(C(=O)c3ccc(C)c(NC(=O)c4nsc5ccccc45)c3)CC2)c1	nt	6%	1	-11	2%
CCn1nc(C)c(/C=N/NC(=S)Nc2ccc(Cl)cc2Cl)c1C	23%	4µM*	0	1	?
O=C(NCc1ccccc1)C(c1ccccc1)n1c(-c2ccccn2)nc2ccccc21 (configuration not stated)	nt	7.9µM*	nt	nt	-2%
CCCc1cc(C(=O)Nc2ccc(C(=O)c3ccc(F)cc3)cc2)n(C)n1	-3%	8.9µM*	0	-1	-4%
CN(C)c1ccc(/C=C/c2cc(N(C)C)nc3ccccc23)cc1	nt	nt	13	nt	nt
Cc1ccc(CN2C(=O)CC(c3ccc(Cl)cc3)c3c(C)nn(-c4nc(C)cc(C)n4)c32)cc1 (configuration not stated)	nt	?	1	7	-1%
CCN1C(=O)C(Cc2nc3ccccc3c(=O)n2C)c2cc(C)ccc21 (configuration not stated)	nt	-11%	-1	-5	-4%
CCOc1ccc(NC(=O)Cn2cc(S(=O)(=O)c3ccc(C)cc3)c(=O)c3cc(F)ccc32)cc1	0%	2%	1	8	-3%
CC(C)(C)C(=O)NCCc1nc2ccccc2n1CCCCOc1ccc(Cl)cc1	nt	10µM*	0	26	-21%
O=C1N=C(N2CCOCC2)S/C1=C/c1ccc(-c2ccc(F)cc2)o1	5%	19%	0	-4	18%
COc1ccc(-c2cc(C3C4C=CCCC4(C)C(=O)N3Cc3ccccc3)ccc2F)cc1 (configuration not stated)	nt	nt	1	60	nt
O=S(=O)(NCC1(N2CCOCC2)CCCCC1)c1ccc(Cl)cc1C(F)(F)F	2%	?	81*	-12	-15%
